Data reported in the supplement of paper PMC6555819.

Legend:
Experiment in all cases: PBM binding z-score (relative to random genomic background probes); higher = stronger binding; sequences stand for … in GC…GCGATTGACAGCGTAGAATGAAGG
[1] = system: FXR:RXRa (NR concentration 270 nM, RXRa partner concentration 90 nM)
How it was run: (§1)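 For binding z-scores, the reference was random background probes on custom Agilent 4×180K protein-binding microarrays. These arrays were incubated 1 h with ligand-free nuclear receptor dimers in PBS pH 7.4, 2% milk, 0.02% Triton X-100, 1 mM DTT, 0.2 mg/mL BSA and 0.4 mg/ml salmon testes DNA. Fluorescence was scanned after antibody detection of each partner (one per run) and regression-normalized.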

[2] = system: LXRa:RXRa (NR concentration 270 nM, RXRa partner concentration 90 nM)
How it was run: as §1

[3] = system: LXRa homodimer (NR concentration 270 nM)
How it was run: as §1

[4] = system: LXRb:RXRa (NR concentration 270 nM, RXRa partner concentration 90 nM)
How it was run: as §1

[5] = system: LXRb homodimer (NR concentration 270 nM)
How it was run: as §1

[6] = system: PPARa:RXRa (NR concentration 270 nM, RXRa partner concentration 90 nM)
How it was run: as §1

[7] = system: PPARg:RXRa (NR concentration 180 nM, RXRa partner concentration 90 nM)
How it was run: as §1

[8] = system: PPARg:RXRa 270nM:90nM, anti-RXR (NR concentration 270 nM, RXRa partner concentration 90 nM)
How it was run: as §1

[9] = system: PPARg:RXRa 30nM:10nM, anti-RXR (NR concentration 30 nM, RXRa partner concentration 10 nM)
How it was run: as §1

[10] = system: PPARg:RXRa 90nM:30nM, anti-RXR (NR concentration 90 nM, RXRa partner concentration 30 nM)
How it was run: as §1

Sequence	PBM binding z-score [1]	PBM binding z-score [2]	PBM binding z-score [3]	PBM binding z-score [4]	PBM binding z-score [5]	PBM binding z-score [6]	PBM binding z-score [7]	PBM binding z-score [8]	PBM binding z-score [9]	PBM binding z-score [10]
ACTAGCAGGCCAAGTTTGGGTCACTCCAACAAAG	0.154	0.00504	-0.19	0.664	-0.49	1.18	-0.0331	-0.0928	-0.803	-0.387
TCTAGTTGGTCACGTAGGTCACACACGACGGGTA	2.06	1.85	1.01	2	0.514	2.78	2.17	3.05	3.43	3.35
CCTACTGGGCCAAATGTCATTGATTCCAATGCTC	0.068	-0.00295	-0.00298	0.307	-0.155	3.42	7	7.26	6.52	7.54
TCTTGTAGATCAGCAAGTTAAGAAAGCTGGCCAA	-0.13	-0.113	-0.739	-0.0484	-0.743	0.316	-0.599	1.24	2.5	1.78
ACTTGCAGGCCAAGTTTGGGTCACTCAAACAAAG	0.638	0.231	-0.189	1.11	-0.0882	1.87	0.148	0.667	-0.561	0.0704
AGAACGAGGGCAATGAGGTGATAGCACGGGTGGC	0.341	0.494	-0.43	-0.215	-0.118	1.72	1.75	1.46	-0.142	0.347
ATGCCAAGGTGATCGTGAGGTCGTTGATACTAAC	1.44	0.89	0.206	0.945	-0.844	1.55	0.467	0.399	-0.303	0.00157
ACTAGCAGGCCAAGGGGCACTCAAGATTAGTCCG	-0.336	-0.192	-0.413	0.0457	-0.63	1.63	4.11	4.46	2.5	4.64
CAGCCTAGGTCAGGGCCTGTATAGGAGGAACGTT	1.48	0.732	-0.667	0.189	-0.753	1.95	0.752	0.931	-0.43	0.141
ATCTCTAGGTAAAAGTTCAGCGAATCCCGAGGAT	1.36	1.99	1.58	1.46	0.982	4.39	8.87	8.21	8.78	9.67
CGTCCAAGGTCAAAGGTCAGTGGAGAGATGACGG	8.17	6.91	3.66	6.84	2.07	7.16	10.7	9.05	8.08	9.59
TCATATATGTAAACAGGTGAAAGTCCGTAAGTTA	0.999	1.09	0.211	1.51	0.115	1.84	1.67	2.97	3.81	3.19
GCTATTTGGTCAGTAAAAGGTCACACACCGGTCG	3.6	4.54	5.27	4.71	1.54	4.7	3.46	4.72	2.76	4.46
ATACCAAGCTGATCGTGAGGTCGTTGATACTAAC	0.705	0.688	0.391	0.818	-0.351	0.693	0.178	-0.0256	-0.198	-0.0126
ACTTACGCGTCAACGAGGTTATAGCACGCGTATA	0.0989	0.589	-0.0981	0.964	0.0457	1.35	0.862	0.282	0.115	0.253
TCATATAGGTCAACAGGTGAAAGTCCGTAAGTTA	6.45	5.39	1.85	4.2	1.2	5.91	8.36	7.51	5.85	7.17
AGAATGAGGTTACCAAAGATCAGGGAAACGCTTG	1.86	6.59	-0.00475	3.1	-0.712	3.65	3	3.03	0.954	2.22
GCTTACGGGTCAACGGTTATAGCATGAATAGAAT	5.44	3.55	-0.033	3.68	-0.198	5.55	6.07	5.8	3.19	5.2
ATCTGTAGGTAAAGATAGTTCAGTGAATGCAAAT	0.274	4.33	0.422	0.986	0.477	0.733	0.782	0.571	0.256	0.391
AGAATGAGGTTACCAAAGAACAGGGAAACGCTTG	1.88	5.18	-0.214	2.35	-0.334	3.32	2.51	2.41	1.03	1.71
CGAACTAGGTCAGACCAGGACAGTGAAGGATGAT	1.62	1.04	-0.304	0.246	-0.517	3.36	6.07	5.08	2.19	3.95
TCAGATAGGTAAATGCTAGGTGAAAGTCCGATCT	-0.114	0.46	-0.0618	0.329	-0.66	0.824	0.231	2.17	3.59	2.99
CAAACTAGGGCAAGAGGTCAAAGTCCGCTTCCCG	5.03	5.04	4.65	4.67	0.677	5.74	8.05	6.92	5.45	6.96
CGTCCAAGGTCAGAGAGGTCTGTGAATGCCGAGT	4.66	3.14	0.0313	2.1	-0.51	3.92	2.27	2.64	0.0649	1.45
